Source: PubChem BioAssay
This is one part of a sample in which hits are shown more often than they occur.
FBPA Giardia inh – Giardia lamblia aldolase inhibition | purified Giardia FBPA | 290,000 compounds, 0.71% hits | Potency, µM (titrated, usually from 59.6 µM), most hits filed as inhibitors | AID 2451; further: nearly all actives have a fitted effect of over 55% in size
Target sequence (A8B2U2 whole entry, looked up): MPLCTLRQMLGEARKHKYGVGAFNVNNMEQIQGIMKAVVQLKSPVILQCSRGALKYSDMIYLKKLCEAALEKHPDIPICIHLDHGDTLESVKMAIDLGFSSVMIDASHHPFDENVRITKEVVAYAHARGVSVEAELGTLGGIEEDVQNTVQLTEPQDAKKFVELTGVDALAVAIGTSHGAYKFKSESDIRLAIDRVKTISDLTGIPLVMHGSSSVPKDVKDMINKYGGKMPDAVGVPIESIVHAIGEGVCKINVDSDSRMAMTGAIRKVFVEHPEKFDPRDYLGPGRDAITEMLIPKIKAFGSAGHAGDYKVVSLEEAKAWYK
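40 nM FBPA preincubated 10 min at RT with compound (up to 57.5 uM final), then substrate plus GAPDH/TPI/NAD/arsenate coupling and diaphorase/resazurin added. Fluorescence read after 20 min at RT, 525/598 nm.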
Cycloheximide cs – counter-screen for Shiga toxin inhibitors: cycloheximide protein synthesis inhibition. max response, %. 300,000 compounds, 12% hits. AID 2314. cell reporter, cycloheximide protein synthesis inhibition counterscreen; in the data active means max response mostly above about 13%, no sharp cut-off; inactive means mostly below about 14%; further: read at 38.3 µM for the half of the compounds with a filed dose
Shiga inhibitor – inhibitors of Shiga toxin in Vero cells; Vero cells, Shiga toxin protein synthesis inhibition reporter; inhibition, % at 38.7 µM; 290,000 compounds, 9.2% hits; in the data active means inhibition mostly above about 28%, no sharp cut-off; inactive means mostly below about 43%
Sm TGR inh – inhibitors of Schistosoma mansoni thioredoxin glutathione reductase; Q962Y6; purified TGR, DTNB reduction, TNB absorbance 405 nm; Potency, µM (titrated, usually from 114 µM), hits mostly inhibitors; 360,000 compounds, 3% hits; AID 485364; further: nearly all actives have a fitted effect of over 60% in size
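Kinetic colorimetric format: TGR-catalysed, NADPH-driven DTNB reduction monitored via TNB absorbance. Enzyme dispensed at 20 nM; compound exposure 15 min at room temperature before reaction start.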
LmPK inh – LmPK (Leishmania mexicana) enzyme inhibition. 290,000 compounds, 0.37% hits. AID 1721. purified LmPK, Kinase-Glo ATP luminescence, 1 h. Potency, µM (titrated, usually from 57.5 µM), usual class: inhibitors
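In 50 mM imidazole pH 7.2 with 7 mM MgCl2, LmPK (0.1 nM) turned over PEP (0.5 mM) and ADP (0.1 mM) for 1 h at room temperature. Luciferase read-out of ATP.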
Tb PYK inh – inhibitors of Trypanosoma brucei pyruvate kinase | Q57TT1 | 410,000 compounds, 0.12% hits | Potency, µM (highest dose often 76.8 µM), hits mostly inhibitors | TbPYK enzyme, Kinase-Glo Plus ATP luminescence, 45 min | AID 624173; further: nearly all actives have a fitted effect of over 50% in size
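Assay buffer: 50 mM TEA pH 7.2, 100 mM KCl, 10 mM MgCl2, 0.05% BSA, 0.01% Tween-20. Pyruvate kinase from T. brucei plus substrate met compound, then ADP (130 uM final). Luminescence was read post 45 min RT.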
Each line names hits and unclear results; the compound was inactive in the other large screens. Unless noted, the call rests on the fitted dose curve; in most records, active means well fitted curve in the direction sought with a large enough effect; inconclusive means small, poorly fitted or top-dose-only effect, or another doubt; inactive means no such curve, though single readings can be large; an effect the other way counts as inactive or inconclusive.

CC(=O)C1=C(C)NC(SCC(=O)c2ccccc2)=C(C#N)C1CC(C)C (stereo not drawn)	Tb PYK inh 32µM
CCc1ccc(NC(=O)CCn2cccc2)cc1	Sm TGR inh inconclusive
Fc1ccc(NC(=S)NNc2ncc(C(F)(F)F)cc2Cl)c(F)c1	Shiga inhibitor 48
Cc1[nH]c2ccccc2c1N=Nc1ccccc1C(=O)O	Cycloheximide cs 17, Shiga inhibitor 48
COc1cccc([C@@H]2Oc3ccc(OC)cc3C(=O)[C@H]2OC(=O)NCc2ccco2)c1	none (no result: Cycloheximide cs, Shiga inhibitor, Sm TGR inh, LmPK inh, Tb PYK inh)
CCC(C)n1c(-c2cccc(S(=O)(=O)N(CC)CC)c2)n[nH]c1=S (stereo not drawn)	Tb PYK inh inconclusive
C=CCNC(=O)N1CCCC(C(=O)c2cccc(OC(C)C)c2)C1 (stereo not drawn)	Cycloheximide cs 25.6, Shiga inhibitor 118.2
CC(C)n1c(NCCO)nc2ccccc21	none
COc1ccc(N2C(=NC(=O)C(C)Oc3ccccc3)SC3CS(=O)(=O)CC32)cc1 (stereo not drawn)	none (no result: FBPA Giardia inh)
O=C(O)c1sccc1Oc1ccc(NS(=O)(=O)c2ccccc2)cc1	none
CCN(CC)S(=O)(=O)c1cccc(C(=O)Oc2cccc(NC(=O)c3cccs3)c2)c1	Cycloheximide cs 25
O=S(=O)(c1cccc(-c2nc3ccccc3s2)c1)N1CCCC1	Cycloheximide cs 35.6
CCOc1ccc(CC(=O)NCCc2sc3nc(-c4ccc(F)cc4)nn3c2C)cc1	none (no result: FBPA Giardia inh, Cycloheximide cs, Shiga inhibitor, LmPK inh)
O=C(COC(=O)c1ccc2c(c1)OCCO2)Nc1ccc(F)cc1F	none (no result: FBPA Giardia inh, Cycloheximide cs, Shiga inhibitor, Sm TGR inh, LmPK inh)
Cc1ccc(C(=O)N2CCCC2(C)C(=O)NCC(C)C)cc1F (stereo not drawn)	none (no result: FBPA Giardia inh, Cycloheximide cs, Shiga inhibitor, Sm TGR inh, LmPK inh)
Fc1ccc(N/N=C2/CCSc3sccc32)c(F)c1	Cycloheximide cs 15, Shiga inhibitor 28, Sm TGR inh 25µM
CCN(CC)c1ccc2nc3ccccc3[n+](CC)c2c1	Sm TGR inh inconclusive, LmPK inh inconclusive, Tb PYK inh inconclusive
Cc1onc(-c2c(F)cccc2Cl)c1C(=O)Nc1nc2ccccc2[nH]1	Cycloheximide cs 59.0, Shiga inhibitor 59.8
CN(C)CCC(=O)c1cccc(Br)c1	none
Nc1ccc2nc(C3CCCCC3)[nH]c2c1	FBPA Giardia inh inconclusive, Cycloheximide cs 13
COc1cccc(CC2(CO)CCCN(Cc3ccc(CN4CCCCC4)s3)C2)c1 (stereo not drawn)	none
COc1ccc2nc(Cl)c(C3CC(c4ccco4)=NN3C(=O)CCC(=O)O)cc2c1 (stereo not drawn)	Sm TGR inh inconclusive
CN1CCN(C(c2ccc(Cl)cc2Cl)c2sc3nc(-c4ccco4)nn3c2O)CC1 (stereo not drawn)	none (no result: FBPA Giardia inh, Cycloheximide cs, Shiga inhibitor, LmPK inh)
Cc1cccn2c(=O)cc(CSc3nnc(NC(=O)COc4ccc(F)cc4)s3)nc12	none (no result: FBPA Giardia inh, Cycloheximide cs, Shiga inhibitor, LmPK inh)
CC(C)c1ccc(NC(=O)CSc2nc3ccccc3nc2N2CCCC2)cc1	Shiga inhibitor 16
C=CCN1C(=O)S/C(=C\c2ccc(N3CCOCC3)cc2C)C1=O	Cycloheximide cs 35
CCCN(CC(=O)Nc1ccccc1OC)Cc1c(O)ccc2ccccc12	Sm TGR inh 2µM
O=C(NCc1csc(-c2cccs2)n1)c1ccsc1	Cycloheximide cs 22, Shiga inhibitor 55
O=C(O)C1=C[C@@H](c2ccc3c(c2)OCO3)C[C@@H](OCCCCO)O1	Sm TGR inh 45µM
CCN1CCn2c3c(c4cc(C)ccc42)CCCC31 (stereo not drawn)	Cycloheximide cs 25
COc1ccc(C2N(Cc3ccccc3)CC(=O)N2/N=C(\C)c2ccccc2)cc1 (stereo not drawn)	Cycloheximide cs 24.5, Shiga inhibitor 70.9
CCCCNC(=O)C1CCC(CNS(=O)(=O)c2ccc(Cl)cc2)CC1 (stereo not drawn)	none (no result: FBPA Giardia inh, Cycloheximide cs, Shiga inhibitor, LmPK inh)
COc1ccc(O)c(-c2cn[nH]c2-c2cccs2)c1	none
COc1cc(/C=N/NC(=O)CN2CCCCC2)ccc1OCc1ccccc1	Cycloheximide cs 28, Shiga inhibitor active
O=C(NCCCN1CCOCC1)c1sc2cc([N+](=O)[O-])ccc2c1Cl	FBPA Giardia inh 2.5µM, Tb PYK inh inconclusive
O=C(Nc1sc2c(c1C(=O)O)CCCCC2)c1ccccc1F	FBPA Giardia inh inconclusive, Cycloheximide cs 41, Shiga inhibitor 109
Cc1ccc(C(=O)CSc2nnc(N)s2)c(C)c1	Cycloheximide cs 38, Shiga inhibitor 78 (no result: Sm TGR inh)
O=S(=O)(c1ccccc1)N1N=C(c2ccccc2)CC1c1ccccc1F (stereo not drawn)	none
CCn1c(SCC(=O)c2ccccc2)nnc1-c1cccnc1	Cycloheximide cs 44 (no result: Sm TGR inh)
CCOC(=O)c1sc(NC(=O)CSc2nc3c(cc2C#N)CCCCC3)c(C#N)c1C	none
O=[N+]([O-])c1ccc(O)c(C=NNc2ccc(S(=O)(=O)O)cc2)c1	none (no result: FBPA Giardia inh, Cycloheximide cs, Shiga inhibitor, Sm TGR inh, LmPK inh)
